Assay results from ChEMBL document CHEMBL3988442, “University of Dundee, Small-Polar-MMV Screening Library” (2021).
The whole screen tested about 48,000 compounds, of which about 13,000 (27%) showed an effect of 50% or more. Some of the results follow.

system: Wolbachia pipientis; assay: Anti-Wolbachia Cell-Based Screen; assay type: functional; parameters: scale not given: in the data most compounds retested in dose-response had high values; details: 5 µM

| SMILES | Percent Effect [%] |
| --- | --- |
| CSCC(CCO)NC(=O)Nc1cccc(Br)c1 (stereo not given) | -3.109 |
| Cc1cccc(-c2ncc(CNC(C)CO)cn2)c1 (stereo not given) | -5.698 |
| CC(C)(C)CN[C@@H]1CO[C@H](CNC(=O)c2ccncc2)[C@H]1O | -9.96 |
| CN(CC1COc2ccccc2O1)C(=O)NCCCn1cncn1 (stereo not given) | -12.38 |
| CC(C)(O)CCc1cccc(C(=O)NCCC2=CSC3=NCCCN23)c1 | 99.07 |
| CC(c1ccncc1)N(C)C(=O)NCCOc1ccc(C#N)cc1 (stereo not given) | 100.4 |
| Cc1ccc(OCC2CCCN(CC3CCOCC3)C2)cc1 (stereo not given) | -21.59 |
| Cc1nc(-c2ccc(Cl)s2)sc1C(=O)O | 9.091 |
| CC(C)Cc1noc(CN2CCN(CCO)CC2)n1 | -13.58 |
| Cn1nc(C(=O)NC2CCCCC2)cc1NC(=O)C1CC1 | 0.3949 |
| COc1ccc(C(=O)NS(=O)(=O)c2ccc(CNC(C)=O)s2)cc1 | -0.9731 |
| CN1CCC2(CC1)CN(C(=O)c1cccnc1)c1ccc(Cl)cc12 | 127.2 |
| CSCC(C)(O)CNc1ncccc1I (stereo not given) | 15.53 |
| CC(C)CCC(=O)N1CCN(c2ncnc3nc(N)ccc23)CC1 | -4.213 |
| COCCN1CCN(c2nc(O)cc(Cc3ccccc3F)n2)CC1 | 126.9 |
| CN1CCc2cc(C(=O)N(C)C)c(NCC3CC3)nc2CC1.O=C(O)C(F)(F)F.O=C(O)C(F)(F)F | 92.24 |
| Cn1cccc1CN1CCc2c(nc(-c3ccccn3)[nH]c2=O)C1 | 114.7 |
| O=C(CCCc1ccccn1)N1CCOc2ccc(F)cc21 | -6.681 |
| CNC(=O)C1CCN(c2ncnc3c2CCN(C(=O)C2CC2)C3)C1 (stereo not given) | -3.996 |
| CC(c1ccncn1)N(C)S(=O)(=O)NCc1ccccc1 (stereo not given) | 110.9 |
| Cc1ccc(S(=O)(=O)N2CCn3nc(C)nc3C2)c(Cl)c1 | 0.9769 |
| COc1ncccc1CN1CC[C@@]2(O)CCN(C(=O)C3CCC3)C[C@H]2C1 | 6.817 |
| COC(=O)CN(C(=O)c1ccc(Cl)o1)c1cccc(F)c1 | -9.604 |
| CCC(C)(N)c1nc(C(C)C)cc(=O)[nH]1.Cl (stereo not given) | -2.59 |

| SMILES | Percent Effect [%] |
| --- | --- |
| COc1cc(OC)cc(C2(O)CCN(Cc3nc(C)c(C)o3)CC2)c1 | -6.043 |
| CC(C)n1nc2c(cc1=O)CN(Cc1nnc(C3CC3)o1)CC2 | 15.52 |
| CCC1CN(CC(=O)NCCOC)CCO1 (stereo not given) | -3.161 |
| COc1c(C)cnc(CNC(=O)c2cc(C)nc3onc(C)c23)c1C | -1.817 |
| CNC(=O)c1cc2c(nc1NCC(C)C)CCN(CC1CC1)CC2.O=C(O)C(F)(F)F.O=C(O)C(F)(F)F | 9.792 |
| CN(Cc1cc(F)cc2cccnc12)CC1CCN(CCO)CC1 | -1.587 |
| Cc1ccc(C)c(S(=O)(=O)CCNC2CCc3ncnn3C2)c1 (stereo not given) | 114 |
| COc1coc(C(=O)Nc2nc(-c3ccccn3)cs2)cc1=O | 131 |
| Cc1noc(C)c1CN1CCCC1c1nnc2ccccn12 (stereo not given) | 107.8 |
| O=C(NCc1nncn1C1CC1)C1(c2ccccc2)CCOCC1 | 1.62 |
| Cc1cccc(C(C)(C)NC(=O)CS(=O)(=O)CC(C)C)c1 | 15.34 |
| Cn1cc(N2CCCC(Nc3ccc4c(c3)CCCO4)C2=O)cn1 (stereo not given) | 3.281 |
| Cn1nccc1C(=O)N1CCCN(CCCc2ccccc2)CC1 | -12.37 |
| CC(C)OCCS(=O)(=O)N1CCN(Cc2ccco2)CC1 | -6.984 |
| COCCc1noc(C2CCN(C(=O)Nc3cccs3)CC2)n1 | -7.09 |
| Cc1cnc(-c2nc(C3CCN(Cc4ccccc4O)CC3)no2)cn1 | 140.6 |
| CCC(=O)Nc1ccc(C(C)Nc2nc3c(cnn3C)c(=O)[nH]2)cc1 (stereo not given) | -8.968 |
| CCN(Cc1noc(C)n1)C(=O)C(c1cccc(C)c1)N(C)C (stereo not given) | 1.236 |
| CC(C)(C)c1c[nH]c([C@@H]2COCCN2C2CCC2)n1 | -8.065 |
| Cc1ccnc(N2CCC(=O)N(Cc3ccc(F)cc3)C(C(C)C)C2)n1 (stereo not given) | -3.35 |
| C1CN(c2nc(C3CC3)no2)CCN(C2CCOCC2)C1 | 3.883 |
| O=C(N1CCCCC1)N1CCN(CC(O)c2ccc(F)cc2)CC1 (stereo not given) | -12.83 |
| Cc1ccc2c(c1)OC(C)CN2C(=O)CCc1cscn1 (stereo not given) | -1.954 |
| N#Cc1ccc(CN2CCCN(C(=O)CCn3cncn3)CC2)cc1 | -4.749 |

| SMILES | Percent Effect [%] |
| --- | --- |
| CCCn1nc2c(cc1=O)CN(CCS(C)(=O)=O)CC2 | 0.2637 |
| COCCN1CCN(Cc2coc(-c3ccccc3Cl)n2)CC1 | -11.13 |
| O=C(NCC1CCOC1)N1CCN(c2ncccn2)CC1 (stereo not given) | 14.21 |
| CSC1=Nc2c(cnn2-c2ccc(C)cc2)C2=NCCCN12 | 111.5 |
| O=C1CCC(=O)N1c1nn(Cc2cccc(F)c2)cc1Cl | 81.78 |
| N#Cc1ccc(S(=O)(=O)Nc2cnn(C3CCOCC3)c2)cc1 | 136.3 |
| CN1N=C(C(=O)N2CCCC(CCc3ccccc3F)C2)CCC1=O (stereo not given) | -18.53 |
| Cc1c[nH]nc1C1CCCCN1C(=O)CCn1nccc1C (stereo not given) | 91.05 |
| CSCCCN1CC[C@@H](NC(=O)c2cnccn2)[C@H](O)C1 | -11.75 |
| Cc1nccn1CCC1CCCCN1Cc1ccc(O)cc1Cl (stereo not given) | -13.87 |
| CC(c1nc(C2CC2)no1)N1CCN(Cc2noc(C3CC3)n2)CC1 (stereo not given) | 103.7 |
| CC(C)(C)n1ncc(NCC(O)c2ccc(F)c(F)c2)c(Cl)c1=O (stereo not given) | 100.9 |
| CCn1c(C(=O)N2CCN(C(=O)NC(C)C)CC2)cc2ccccc21 | -5.351 |
| CCS(=O)(=O)N1CCCC2(CCCN2Cc2cccc(F)c2)C1.O=C(O)C(F)(F)F (stereo not given) | -5.383 |
| CNC(=O)c1cccc(CN2CCC(N(C)Cc3ncc(C)o3)C2)c1 (stereo not given) | 18.32 |
| CCOCc1nnc(NCc2cccc(C)c2)o1 | -20.23 |
| Cc1cc(N2CCC(NC(=O)CCc3ccco3)CC2)nc(C)n1 | 7.107 |
| COCC1c2nnn(CC3CC3)c2CCN1C(=O)c1ccncn1 (stereo not given) | -7.229 |
| Cc1nccn1[C@@H]1CC[C@@H](NC(=O)CCCn2cccn2)[C@H]1O | 100.2 |
| O=c1cc(Cn2ccnc2)nc2n1CCCN(CC1CCOCC1)C2 | -2.581 |
| CN1C(Cn2cccn2)C[C@@H]2CN(Cc3nccs3)CC[C@@H]21 (stereo not given in full) | 108 |
| CC(C)(C)c1cn(C2CCN(C(=O)c3cncnc3)CC2)nn1 | 8.941 |
